FUS suppressor: rescues growth of FUS-expressing yeast. S. cerevisiae FUS-expressing, growth rescue, OD600, 24 h. Potency, µM (doses to about 76.6 µM), most hits filed as activators. actives 0.24% (n = 390,000). AID 1347120;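 further: plate controls were DMSO vehicle for no effect and reference control for full effect; nearly all actives have a fitted effect of over 55% in size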
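Yeast expressing FUS under galactose induction, OD 0.005 in 2% galactose medium; compounds in a dilution series, 24 h at 30C. Growth rescue by absorbance at 600 nm; CP55940 positive control, DMSO negative.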
TDP-43 yeast inh: inhibitors of TDP-43 toxicity in yeast; Potency, µM (top dose mostly 46.1 µM), inactives show at the highest dose growth rescue (activation), usual class: activators; AID 652104; actives 1.8% (n = 410,000); TDP-43 expressing yeast growth rescue, BacTiter-Glo, 24 h; further: % of control where 0% means no effect; nearly all actives have a fitted effect of over 50% in size
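In this qHTS, compounds that restore growth of yeast expressing TDP-43 appear as activators. Cells (OD600=0.02, galactose medium, raffinose-pregrown) are incubated with compound 24 hr at 30 deg C and growth is quantified by BacTiter-Glo.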
aSyn rescue: alpha-synuclein toxicity inhibition in yeast | Yeast expressing alpha-synuclein, growth rescue, BacTiter-Glo, 24 h | Potency, µM (series often up to 46.1 µM), without a hit: at the highest dose growth rescue (activation), hits mostly activators | actives 0.14% (n = 370,000); further: % of control where 0% means no effect; nearly all actives have a fitted effect of over 65% in size
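Galactose-induced alpha-syn yeast (OD600=0.02, raffinose-pregrown) + pinned cpd, 24 hr, 30 deg C; growth by BacTiter-Glo luminescence. Growth restoration scores as activation.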
Mito fusion act: mitochondrial division inhibition or fusion activation | AID 485298 | Potency, µM (top dose mostly 46.1 µM), without a hit: at the highest dose growth rescue (activation), actives largely listed as activators | actives 0.23% (n = 320,000) | S. cerevisiae fusion-defective mutant growth rescue, CellTiterGlo 48 h; further: % of control where 0% means no effect; nearly all actives have a fitted effect of over 45% in size
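Growth-rescue viability read-out: after 48 h at the non-permissive 37C in glycerol/ethanol YPEG, yeast mitochondrial fusion mutants are measured by CellTiterGlo luminescence; compounds (23 nl pinned per well) restoring growth score as division inhibitors or fusion activators.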
Abeta rescue: compounds reversing amyloid beta toxicity in yeast; yeast expressing A-beta42, growth rescue, OD600, 48 h; response scale: 0% DMSO, 100% iron-clioquinol control; Potency, µM (series often up to 46.1 µM), actives largely listed as activators; actives 0.063% (n = 410,000); further: nearly all actives have a fitted effect of over 55% in size
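Yeast growth medium received pinned compounds, then yeast cells expressing toxic A-beta were added; plates incubated at 30 C for 48 hr. Growth read as absorbance at 600 nm, normalized to DMSO and equimolar FeCl3 plus clioquinol controls.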
Numbers without * were called inactive; i = inactive; ? = inconclusive; . = no result shown; [ ] = another dose, or the depositor's remark. Most compounds without a hit are left out; they make up all but 2.2% or so of the library. The call rests on the fitted dose curve; in most records, active means well fitted curve in the direction sought with a large enough effect; inconclusive means small, poorly fitted or top-dose-only effect, or another doubt; inactive means no such curve, though single readings can be large; an effect the other way counts as inactive or inconclusive. Potency means the concentration at half of the fitted maximal effect.

SMILES	FUS suppressor	TDP-43 yeast inh	aSyn rescue	Mito fusion act	Abeta rescue
CCOC(=O)CCCCCC(=O)Nc1ccc2c(c1)C(=O)N([C@@H](C)CO)C[C@H](C)[C@H](CN(C)C(=O)Nc1ccc(F)cc1)OCCCC[C@H](C)O2	22µM*	27%	0%	.	i
CCc1c(C)sc2c1CCN(Cc1ccc(F)cc1)C2c1ccccc1 (stereo unspecified)	i	5%	.	.	i
CN1CCC(N[C@@H](Cc2ccccc2)C(=O)NCCCc2ccccc2)(C(=O)NCCc2c[nH]c3ccccc23)CC1	i	.	.	.	.
CN(C(=O)c1ccc2c(c1)N(Cc1ccccc1F)C(=O)c1ccccc1S2(=O)=O)C1CCCCC1	10µM*	-4%	.	.	i
CC1CCN(S(=O)(=O)c2ccc3c(c2)CC(C)N3C(=O)C2CCC2)CC1 (stereo unspecified)	?	18µM*	12%	?	.
Cc1ccc(S(=O)(=O)c2cc3c(=O)n4ccccc4nc3n(Cc3ccco3)c2=N)cc1	14µM*	-18%	-3%	8%	i
CCc1ccc(OCC(=O)NNC(=O)c2cnccn2)c(Br)c1	i	25µM*	?	-1%	25µM*
COc1ccc(CNC2CCC23CCC(C)CC3)cc1OC (stereo unspecified)	i	.	.	.	.
Cc1ccc(NC(=O)CSc2n[nH]c(-c3ccc(F)cc3)n2)cc1F	i	9%	.	.	i
Cc1cccc(C(=O)O/N=C(\N)c2ccc(Cl)cc2)c1	i	10µM*	-24%	5%	i
Cc1cc(C)c(C)c(S(=O)(=O)N2CCN(c3ncnc4ccccc34)CC2)c1C	i	0%	6%	18µM*	i
O=C1/C(=C/C=C/c2ccco2)SC(=S)N1c1ccc(O)cc1	i	11µM*	21%	-1%	i
COc1cccc(-c2nn(C)c3sc(C(=O)Nc4ccc5c(c4)OCCO5)cc23)c1	i	8%	11%	17%	i
CC(=O)Nc1cc(C(=O)NCc2ccc(F)cc2)ccc1Sc1ccc(C)cc1	?	?	.	.	i
C[C@@]12CCC=C[C@H]1[C@H](c1ccccc1Br)N(Cc1ccccc1)C2=O	?	35µM*	-2%	.	i
Cc1ccc(S(=O)(=O)N2CCN(c3nc(-c4cccs4)cc4ccccc34)CC2)cc1	.	.	-7%	.	.
COC(=O)[C@H](C)NC(=O)C(Cc1ccc2c(c1)OCO2)NC(C)=O (stereo partly specified)	i	.	.	.	.
COc1ccc(-c2cc3nc(NCC4CCCCC4)n(C)c(=O)c3s2)cc1OC	i	20µM*	30%	.	22µM*
Cc1cc(C)c(C)c(S(=O)(=O)N2CCN(c3ccc(O)cc3)CC2)c1C	i	?	16µM*	?	i
COc1cc(C)cc2oc(=O)c(CC(=O)N3CCN(C(=O)C4COc5ccccc5O4)CC3)c(C)c12 (stereo unspecified)	i	-2%	1%	2%	i
Cc1ccc(-c2c(C(=O)N3CCN(c4cccc(C)c4)C(C)C3)oc(=O)c3ccccc23)cc1 (stereo unspecified)	i	14µM*	.	.	i
COc1ccc(C(C)(O)c2nc(-c3ccc(OC)c(OC)c3)cs2)cc1 (stereo unspecified)	i	?	22%	.	i
CCCCOc1ccc(C(=O)O)cc1	i	?	-12%	4%	i
Cc1nc(-c2ccc(S(=O)(=O)N(C)Cc3ccccc3)cc2)co1	i	0%	20%	.	i
Cc1ncsc1CCOC(=O)C12CC3CC(CC(C3)C1)C2	i	20µM*	-6%	-1%	i
SMILES	FUS suppressor	TDP-43 yeast inh	aSyn rescue	Mito fusion act	Abeta rescue
Cc1c(C(=O)NCCSCc2c(F)cccc2Cl)cnn1-c1ccc(F)cc1	i	-1%	9%	-4%	i
CCOC(=O)c1cnc2ccc(OCC)cc2c1N1CCN(c2ccccc2)CC1	?	18µM*	7%	-3%	i
CC(C)OCCCNC(=O)C(=O)Nc1ccc2nc3n(c(=O)c2c1)CCCCC3	i	24%	.	.	i
O=C(CSCc1ccc(F)cc1)Nc1ccc(F)cc1	i	?	-9%	8%	i
COc1ccc(Cc2nc3ccccc3n2Cc2ccccc2C)cc1	i	7%	.	.	i
COc1ccc2c(c1)N[C@@](CCNC=O)(c1[nH]c3ccccc3c1CCNC=O)C2=O	i	.	.	.	.
Cc1ccc(C(=O)C(OC(=O)CNC(=O)COc2ccccc2C)c2ccccc2)cc1 (stereo unspecified)	.	.	-1%	.	.
O=C(NC1CCCCN(Cc2ccc(Cl)cc2)C1=O)c1c(F)cccc1F (stereo unspecified)	i	.	.	.	.
O=C(O)CNC(=S)N(Cc1ccccc1)Cc1cccs1	i	-13%[1.82 µM]	1%	-5%	i
CCOc1cccc(-c2nnc(SCC(=O)Nc3ccc4c(c3)OCO4)n2N)c1	i	.	.	.	.
C#CCOCCOCCOCCNc1nc(N2CCN(C(=O)CCCCCCCCCCNC(=O)[C@H](CCCCN)n3cc(C)nn3)CC2)nc(N2CCN(C(=O)CCCCCCCCCCNC(=O)[C@@H]([C@H](C)O)n3cc(C)nn3)CC2)n1	11µM*	5%	0%	-8%	i
COC(=O)c1cccc2c1-c1ccccc1/C2=N/O	i	13µM*	-20%	20%	i
Oc1cccc(-c2csc(C(O)(c3ccccc3)C(F)(F)F)n2)c1 (stereo unspecified)	i	22µM*	?	.	i
COc1ccc(OC)c(NC(=O)COCc2cc(-c3ccco3)on2)c1	i	10%	.	.	i
CN(C)c1cc(-c2ccc(C#N)cc2)oc(=O)c1Cl	i	30%	-5%	-4%	i
COc1cccc(NC(=O)CSC2=Nc3ccccc3C3=NC(CC(=O)NCc4ccc5c(c4)OCO5)C(=O)N23)c1 (stereo unspecified)	25µM*	5%	.	.	i
COc1ccc(N(CC(=O)Nc2cccc(N(C)S(C)(=O)=O)c2)S(=O)(=O)c2ccc(C)cc2)cc1	28µM*	7%	9%	-2%	i
CCOC(=O)c1cccc(Nc2nc(C(=O)OCC)nc3ccccc23)c1	i	24%[9.22 µM]	.	.	i
COc1ccc(N2CCN(C(=S)NC(=O)c3cccs3)CC2)c([N+](=O)[O-])c1	i	22µM*	9%	-8%	?
COc1cccc(CNC(=O)C(Cc2ccccc2)n2cccc2)c1 (stereo unspecified)	i	-6%	-4%	10%	i
Cc1ccc(O)c(N)c1	i	17%	-11%	4%	i
O=C(Nc1ccc(Cl)cc1)c1csc(COCCO)n1	i	20%	-5%	.	i

High-throughput results deposited in PubChem by National Center for Advancing Translational Sciences (NCATS).
